Laboratory results as given in PubChem BioAssay AID488840 (Broad Institute, 2010).
Hit rate of the full screen: of about 1,400 compounds, about 45 (3%) were called active.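 Rule for the calls: active = half-maximal dose of signal decrease from fit no higher than ten times the top valid tested dose; inconclusive = fit invalid, or curve flat with 30 to 70% inhibition; inactive = the rest.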 A selection follows. Results with a measured potency or affinity are listed apart.

Biological target: Lysine-specific demethylase 4A (Homo sapiens) (UniProt O75164)
Sequence (O75164 whole entry, looked up): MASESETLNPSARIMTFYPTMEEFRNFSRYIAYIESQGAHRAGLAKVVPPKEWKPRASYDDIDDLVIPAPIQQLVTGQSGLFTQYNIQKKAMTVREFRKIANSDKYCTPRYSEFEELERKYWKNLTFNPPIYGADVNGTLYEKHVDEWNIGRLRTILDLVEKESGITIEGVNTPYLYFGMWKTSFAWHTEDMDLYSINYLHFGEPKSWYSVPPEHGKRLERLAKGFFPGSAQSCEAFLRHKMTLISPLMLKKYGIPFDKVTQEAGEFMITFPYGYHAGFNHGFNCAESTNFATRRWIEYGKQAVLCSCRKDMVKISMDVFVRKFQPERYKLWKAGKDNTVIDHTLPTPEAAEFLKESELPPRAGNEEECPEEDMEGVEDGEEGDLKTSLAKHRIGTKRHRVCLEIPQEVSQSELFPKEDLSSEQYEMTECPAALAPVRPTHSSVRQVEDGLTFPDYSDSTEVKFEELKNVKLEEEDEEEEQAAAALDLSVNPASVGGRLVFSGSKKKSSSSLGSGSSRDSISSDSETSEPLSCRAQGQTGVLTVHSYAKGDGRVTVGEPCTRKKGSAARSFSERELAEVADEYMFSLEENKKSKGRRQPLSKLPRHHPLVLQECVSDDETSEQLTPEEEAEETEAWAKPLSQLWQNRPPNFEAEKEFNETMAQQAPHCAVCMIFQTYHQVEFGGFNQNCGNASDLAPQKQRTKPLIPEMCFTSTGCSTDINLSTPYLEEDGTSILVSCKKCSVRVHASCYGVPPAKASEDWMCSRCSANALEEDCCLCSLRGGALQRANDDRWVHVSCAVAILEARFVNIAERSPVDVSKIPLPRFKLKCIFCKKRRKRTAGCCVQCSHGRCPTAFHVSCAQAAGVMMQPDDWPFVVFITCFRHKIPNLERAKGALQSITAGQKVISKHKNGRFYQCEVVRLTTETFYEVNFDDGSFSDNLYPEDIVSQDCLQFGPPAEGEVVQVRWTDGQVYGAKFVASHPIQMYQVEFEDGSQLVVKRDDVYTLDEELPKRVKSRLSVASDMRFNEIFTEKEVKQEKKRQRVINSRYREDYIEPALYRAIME
Experiment: JMJD2A histone demethylase inhibitors, dose response, selectivity assay for GASC-1 inhibitor project, biochemical, DELFIA europium, cherry-picked samples (AID 488840);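 note: europium signal reports the dimethyl H3K9 product detected by antibody so inhibitors lower it; 0% = median of neutral control wells and -100% = median of positive control wells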
Settings: GST-JMJD2A(1-420) H3K9me3 demethylation; series mostly up to 6 µM; activity change, negative = inhibition: at the top concentration

Activity change, negative = inhibition, inactive:
O=C(Oc1ccc(N2C(=O)CCC2=O)cc1)c1ccccc1 -0.204%, O=C(Nc1nnc(-c2cc(Cl)ccc2Cl)o1)c1ccco1 -0.944%, O=C(CC1C[C@H](C(=O)N2CCCCC2)[C@@]2(CCc3ccccc3)c3[nH]c4ccccc4c3CCN2C1=O)NCCC1=CCCCC1 (stereo partly specified) 2.22%, Cc1ccc(OCC(=O)Nc2ccccc2Sc2ccccc2)c([N+](=O)[O-])n1 -1.07%, O=c1oc(C2(O)CCCCC2)cc2ccccc12 1.88%, COc1ccc(C(=O)O/N=C(\C)c2cnccn2)cc1 -3.82%, COc1ccc(NC(=O)N(C)C[C@H]2Oc3ccc(NC(=O)CCC(F)(F)F)cc3C(=O)N([C@H](C)CO)C[C@@H]2C)cc1 -0.526%, O=C(CSc1nc(-c2ccccc2)cc(=O)[nH]1)NCc1ccc2c(c1)OCO2 -1.25%, O=S(=O)(c1ccc2nc(Nc3ccccc3)ccc2c1)N1CCCCC1 14.2%, N#Cc1cnn(CC2CCCCC2)c1N 2.59%, CC(=O)C(Sc1nc(N2CCOCC2)nc(N2CCOCC2)n1)C(=O)Nc1ccccc1 (stereo unspecified) -2.12%, CCOC(=O)C1=C(C)NC(=O)NC1c1ccc(Br)s1 (stereo unspecified) -9.77%, CCOC(=O)C1=C(c2ccccc2)NC(=O)NC1c1ccc(O)c(OCC)c1 (stereo unspecified) 3%, Cc1cc(SCC(=O)c2ccccc2)n2nc(C)nc2n1 4.99%, N=c1nc(-c2ccccc2)ccn1O 2.55%, O=C(NCC1CCCO1)Nc1ccccc1 (stereo unspecified) 4.13%, CCOc1ccc(CN2CCN(Cc3nc(C(C)C)cs3)CC2CCO)cc1 (stereo unspecified) 9.55%, O=C(OCc1c(Cl)cccc1Cl)c1cnccn1 -3.04%, Cn1c(=O)c2[nH]c(N3CCN(c4cccc(O)c4)CC3)nc2n(C)c1=O 1.58%, Cc1ccc(NN=Nc2nc3c([nH]2)c(=O)n(C)c(=O)n3C)cc1 -12.8%, C#CCOCCOCCOCCNc1nc(N2CCN(C(=O)C([C@@H](C)O)n3cc([C@@H](N)CCCCN)nn3)CC2)nc(N2CCN(C(=O)[C@H](CC(N)=O)n3cc([C@@H](N)C(C)C)nn3)CC2)n1 (stereo partly specified) 0.979%, COc1ccc(/C=N/N(C)c2cc(=O)n(C)c(=O)[nH]2)cc1OC 8.31%, Nc1ccc(S(=O)(=O)NC2(C(F)(F)F)NC(=O)N(c3ccc(F)cc3)C2=O)cc1 (stereo unspecified) 0.62%, COc1ccc(N(Cc2cc3cccc(C)c3[nH]c2=O)S(C)(=O)=O)cc1 -0.361%, O=C(Nc1ccccc1)N(CCc1nc2ccccc2[nH]1)C1CCCC1 -5.44%, O=C(Cn1cnc2c(OCc3ccccc3)ncnc21)NCCCc1ccccc1 -1.3%, COc1ccc(NC(=O)NCCCCc2ccccc2)c(OC)c1 6.33%, Cc1cc(NC(=O)CCC(=O)N(c2ccccc2)C2(C(=O)NC3CCCCC3)CCCC2)no1 -3.43%, Cc1cnc(NC(=O)c2ccc(-c3nc4ccccc4s3)o2)s1 1.03%, Cn1c(/N=C/c2cc(Cl)ccc2O)nc2ccccc21 4.98%, O=C(COC(=O)C1(c2ccc(Cl)cc2)CCCC1)NC1CCS(=O)(=O)C1 (stereo unspecified) 4.75%, O=C(CSc1nnc(CNC(=O)c2c(F)cccc2Cl)o1)Nc1ccc2c(c1)OCCO2 0.72%, COc1ccc(-c2nn3c(-c4ccco4)nnc3s2)cc1OC 13.3%, O=C(Nc1ccc(-c2nc3ncccc3o2)cc1)c1ccc(Br)o1 -1.12%, CC(C)(C)n1nc2c(c1NC(=O)c1ccc(Br)o1)CS(=O)C2 (stereo unspecified) -1.29%, CCn1c(CCn2ccnc2C)n[nH]c1=S 0.682%, COC(=O)c1cc(S(=O)(=O)N2CCN(c3ccc(F)cc3)CC2)c[nH]1 -2.52%, COc1ccc(/C=N/n2c(=O)[nH]c3c([nH]c4ccc(Br)cc43)c2=O)cc1CN1CCOCC1 2.87%, COc1ccc(S(=O)(=O)N(C)C[C@H]2Oc3ccc(NC(=O)Cn4cnnn4)cc3C(=O)N([C@H](C)CO)C[C@@H]2C)cc1 -2.83%, C=CCNCCOc1cccc(Br)c1 -3.77%, O=C(NCc1ccccn1)c1cn(Cc2ccccc2)nn1 -6.48%, CC(=O)Nc1ccc(NC(=O)Cn2cnc3c(cnn3C(C)(C)C)c2=O)cc1 -13.6%, Cc1ccc(S(=O)(=O)N2[C@@H](c3ccc(C#N)cc3)C(C(=O)O)=C[C@H]2C(C)(C)C)cc1 -3.84%, CC[C@@]1(C(=O)OC)N[C@H](CN(C)C(=O)Nc2ccc(Cl)cc2)[C@@H]2C(=O)N(Cc3ccccc3)C(=O)[C@@H]21 3.72%, O=C(c1cc2ccccc2oc1=O)N1CCN(CCc2ccccc2)CC1 1.84%, Cc1cccc(OCc2nnc(SCC(=O)Nc3cccc(C(=O)N4CCOCC4)c3)o2)c1C -0.255%, N=c1n(CC(=O)c2cccc([N+](=O)[O-])c2)c2ccccc2n1Cc1ccccc1 1.29%, Nc1cccc(C(=O)Nc2ccco2)c1 -3.86%, COc1cc2[nH]c(=O)n(CCCCCC(=O)NCCCN3CCCC3=O)c(=O)c2cc1OC 1.66%, CC(=O)c1sc(NC(=O)c2ccc(C)cc2)nc1C -7.38%, Cc1ccc(CNC(=O)Cc2ccc(-c3ccccc3)cc2)cc1 6.79%, CCN1CCC(=NNC(=O)c2ccc(C)c([N+](=O)[O-])c2)CC1 0.261%, Cc1ccc(C2CC(c3ccccc3)=NN2C(=S)Nc2ccccc2)o1 (stereo unspecified) 3.02%, CC(C)C[C@H](NC(=O)N1CCCCCC1)C(=O)O 0.718%, O=C(NNC(=O)c1cccs1)c1ccc([N+](=O)[O-])cc1 -5.67%, CC1=NN(C(N)=S)C(=O)C1N=Nc1c(C)cc(C)cc1C (stereo unspecified) 3.02%, C=CCn1c(O)c(N=Nc2ccccc2C)c2ccccc21 -6.46%, Cc1ccccc1CNc1nnnn1C -0.727%, COC(=O)c1cc(NC(=O)CSc2nncn2C)cc(C(=O)OC)c1 0.678%, COC(C/C=C\[C@H](O)[C@H](C)OCc1ccccc1)OC 2.1%, CC(C)(C)OC(=O)C[C@@H]1C/C=C\C[C@H](CC(=O)N[C@H](CO)Cc2ccccc2)C(=O)N[C@@H](Cc2ccccc2)COC1=O 0.0527%, C[C@H](CO)N1C[C@H](C)[C@@H](CN(C)Cc2ccc(Cl)c(Cl)c2)Oc2c(NS(=O)(=O)c3cn(C)cn3)cccc2C1=O -0.723%, CCOCCCNC(=O)c1c[nH]c2ccc(C)cc2c1=O 0.456%, Cc1ccccc1CN1C(=O)C(O)(CC(=O)c2ccncc2)c2ccccc21 (stereo unspecified) -4.55%, Cc1ccc(CNC(=O)[C@@H](NC(=O)Cc2ccccc2)C(C)C)cc1 2.23%, O=C(Cc1ccccc1)NC1(O)C(=O)c2ccccc2C1=O -4.47%, COc1ccc(OCC(=O)N/N=C/C(C)=C/c2ccco2)c(Br)c1 -1.99%, COc1ccc(OC)c(/C=C2\SC(=S)N(Cc3cccnc3)C2=O)c1 0.643%, COc1ccccc1N1CCN(C(=O)CSc2nc(C)cc(=O)[nH]2)CC1 -2.92%, COc1ccc(-c2nnc(SC(C)C(=O)NCc3ccc4c(c3)OCO4)n2Cc2ccco2)cc1 (stereo unspecified) 5.3%, CCN(CC)C(=O)N1CCc2ccccc2C1CN1C(=O)c2ccccc2C1=O (stereo unspecified) -1.77%, C=CCc1c(C)nc(SC(C)C)[nH]c1=O -9.55%, O=C(Cn1cnc2c(OCc3ccccc3)ncnc21)N1CCN(c2ccccn2)CC1 -3.78%, CC(C)(O)[C@H](O)Cc1cc2ccc(=O)oc2cc1O[C@@H]1O[C@H](CO)[C@@H](O)[C@H](O)[C@H]1O -0.509%, CC(=O)c1ccc(O[C@@H]2O[C@H](CO)[C@@H](O)[C@H](O)[C@H]2O)cc1 -4.17%, COC(C(=O)Nc1ccc(NC(=O)C(OC)c2ccccc2)cc1)c1ccccc1 (stereo unspecified) 3.15%
